{
  "source": "PubChem BioAssay (Tox21)",
  "note": "A number with no mark means an inactive call. The source made the active and inactive calls. The call rests on the fitted dose curve; in most records, active means well fitted curve in the direction sought with a large enough effect in the repeat runs; inconclusive means weak or mixed curves; inactive means flat fitted curve, though single readings scatter. On the % scale 0 is the no-effect control and ±100 the full control effect.",
  "data": [
    {"test": "qHTS assay to test for compound auto fluorescence at 535 nm (green) in HepG2 cell free culture (AID 720686)", "details": "Cell-free medium, green autofluorescence 485/535 nm; series mostly up to 46 µM; fluorescence, % of fluorescein control: at the top concentration", "values": [
      {"compound": "COc1nc(N)nc2c1ncn2[C@@H]1O[C@H](CO)[C@@H](O)[C@@H]1O", "fluorescence, % of fluorescein control": "-0.0067%"},
      {"compound": "CC(C)(C)NCCNC(C)(C)C", "fluorescence, % of fluorescein control": "-0.041% [at 91.3 µM]"},
      {"compound": "CCSC(=O)N(CC(C)C)CC(C)C", "fluorescence, % of fluorescein control": "0.0913% [at 91.3 µM]"},
      {"compound": "CC1(C)CO[C@@H](CC(=O)O)CN1", "fluorescence, % of fluorescein control": "0.0396%"},
      {"compound": "COCCc1ccc(OCC(O)CNC(C)C)cc1", "note": "(centres undefined)", "outcome": "inactive"},
      {"compound": "O=C1NC(=O)[C@@]2(CCOc3ccc(F)cc32)N1", "fluorescence, % of fluorescein control": "-0.0138%"},
      {"compound": "N[C@H]1CN(c2c(F)cc3c(=O)c(C(=O)O)cn(C4C[C@H]4F)c3c2Cl)CC12CC2", "note": "(some centres undefined)", "fluorescence, % of fluorescein control": "0.121%"},
      {"compound": "CCCCCCCCCCCCN(CCCCCCCCCCCC)CCCCCCCCCCCC", "fluorescence, % of fluorescein control": "-0.0344% [at 91.3 µM]"},
      {"compound": "O=C(O)CCCc1ccccc1", "fluorescence, % of fluorescein control": "0.0753%"},
      {"compound": "N#Cc1ccc(C2CCCc3cncn32)cc1", "note": "(centres undefined)", "fluorescence, % of fluorescein control": "-0.0758%"},
      {"compound": "CCOC(C)(C)C", "fluorescence, % of fluorescein control": "0.0041% [at 95.7 µM]"},
      {"compound": "c1ccc(CC2=NCCN2)cc1", "fluorescence, % of fluorescein control": "-0.0097% [at 18.6 µM]"},
      {"compound": "C=CCS(=O)(=O)O", "fluorescence, % of fluorescein control": "-0.0153% [at 91.3 µM]"},
      {"compound": "O=C(O)CCCl", "fluorescence, % of fluorescein control": "-0.0396% [at 95.7 µM]"},
      {"compound": "CC(=O)c1ccccc1O", "fluorescence, % of fluorescein control": "-0.0558% [at 91.3 µM]"},
      {"compound": "CCCN(CCC)CCc1cccc2c1CC(=O)N2", "fluorescence, % of fluorescein control": "0.498%"},
      {"compound": "NC(=O)COCCN1CCN(C(c2ccccc2)c2ccc(Cl)cc2)CC1", "note": "(centres undefined)", "fluorescence, % of fluorescein control": "-0.03%"},
      {"compound": "NC(=O)Nc1ccccc1", "fluorescence, % of fluorescein control": "0.0122% [at 91.3 µM]"},
      {"compound": "COc1c(N2C[C@@H]3CCCN[C@@H]3C2)c(F)cc2c(=O)c(C(=O)O)cn(C3CC3)c12", "outcome": "inactive"},
      {"compound": "CCC(=O)OC(C)c1ccccc1", "note": "(centres undefined)", "fluorescence, % of fluorescein control": "0.0069% [at 91.3 µM]"},
      {"compound": "CCN1CCC[C@H]1CNC(=O)c1c(O)c(Cl)cc(Cl)c1OC", "fluorescence, % of fluorescein control": "0.0264%"},
      {"compound": "OC(CCN1CCCCC1)(c1ccccc1)C1CC2C=CC1C2", "note": "(centres undefined)", "outcome": "inactive"},
      {"compound": "CCCN1CCCC[C@H]1C(=O)Nc1c(C)cccc1C", "fluorescence, % of fluorescein control": "0.0968%"},
      {"compound": "Nc1cc(=O)[nH]c(N)n1", "fluorescence, % of fluorescein control": "-0.041%"},
      {"compound": "CC(C)CNCC(C)C", "fluorescence, % of fluorescein control": "-0.0041% [at 91.3 µM]"},
      {"compound": "O=C1CCCCCCCCCCCN1", "outcome": "inactive"},
      {"compound": "COC(=O)c1c(Cl)c(Cl)c(C(=O)OC)c(Cl)c1Cl", "outcome": "inactive"},
      {"compound": "CCCCCCCCCCCCCC=O", "fluorescence, % of fluorescein control": "0.0349% [at 3.72 µM]"},
      {"compound": "N[C@H](C(=O)O)c1ccc(O)cc1", "fluorescence, % of fluorescein control": "-0.0064%"}
    ]},
    {"test": "qHTS assay to test for compound auto fluorescence at 460 nm (blue) in HepG2 cells (AID 720687)", "details": "autofluorescence 405/460 nm, 1 h; series mostly up to 46 µM; fluorescence, % of fluorescent control: at the top concentration", "method_in_brief": "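Cells (2,000/well in MEM with 10% FBS) attached overnight at 37 C, then were exposed to compound or DMSO for 1 hr at 37 C, 5% CO2. Fluorescence read at Ex/Em 405/460 nm, expressed as triamterene-equivalent signal.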", "values": [
      {"compound": "COc1nc(N)nc2c1ncn2[C@@H]1O[C@H](CO)[C@@H](O)[C@@H]1O", "fluorescence, % of fluorescent control": "0.0031%"},
      {"compound": "CC(C)(C)NCCNC(C)(C)C", "fluorescence, % of fluorescent control": "0.221% [at 91.3 µM]"},
      {"compound": "CCSC(=O)N(CC(C)C)CC(C)C", "fluorescence, % of fluorescent control": "-0.0715% [at 91.3 µM]"},
      {"compound": "CC1(C)CO[C@@H](CC(=O)O)CN1", "fluorescence, % of fluorescent control": "-0.0298%"},
      {"compound": "COCCc1ccc(OCC(O)CNC(C)C)cc1", "note": "(centres undefined)", "outcome": "inactive"},
      {"compound": "O=C1NC(=O)[C@@]2(CCOc3ccc(F)cc32)N1", "fluorescence, % of fluorescent control": "0.325%"},
      {"compound": "N[C@H]1CN(c2c(F)cc3c(=O)c(C(=O)O)cn(C4C[C@H]4F)c3c2Cl)CC12CC2", "note": "(some centres undefined)", "fluorescence, % of fluorescent control": "-0.104%"},
      {"compound": "CCCCCCCCCCCCN(CCCCCCCCCCCC)CCCCCCCCCCCC", "fluorescence, % of fluorescent control": "-0.171% [at 91.3 µM]"},
      {"compound": "CC(C[N+](C)(C)C)OC(N)=O", "note": "(centres undefined)", "fluorescence, % of fluorescent control": "-0.0584%"},
      {"compound": "O=C(O)CCCc1ccccc1", "fluorescence, % of fluorescent control": "-0.014%"},
      {"compound": "N#Cc1ccc(C2CCCc3cncn32)cc1", "note": "(centres undefined)", "fluorescence, % of fluorescent control": "-0.007%"},
      {"compound": "CCOC(C)(C)C", "fluorescence, % of fluorescent control": "-0.0421% [at 95.7 µM]"},
      {"compound": "c1ccc(CC2=NCCN2)cc1", "fluorescence, % of fluorescent control": "0.118% [at 18.6 µM]"},
      {"compound": "O=C(O)c1ccccc1OP(=O)(O)O", "fluorescence, % of fluorescent control": "-0.0583%"},
      {"compound": "C=CCS(=O)(=O)O", "fluorescence, % of fluorescent control": "-0.225% [at 91.3 µM]"},
      {"compound": "O=C(O)CCCl", "fluorescence, % of fluorescent control": "-0.0935% [at 95.7 µM]"},
      {"compound": "COC(=O)[C@@H](N)Cc1ccc(O)c(O)c1", "fluorescence, % of fluorescent control": "0.029%"},
      {"compound": "NS(=O)(=O)c1cc(C(=O)O)cc(N2CCCC2)c1Oc1ccccc1", "fluorescence, % of fluorescent control": "0.29% [at 18.6 µM]"},
      {"compound": "CCOC(=O)c1cccc(N)c1", "fluorescence, % of fluorescent control": "0.0277%"},
      {"compound": "CN(C(=O)c1c(O)c2ccccc2n(C)c1=O)c1ccccc1", "fluorescence, % of fluorescent control": "-0.0911%"},
      {"compound": "CC(=O)c1ccccc1O", "fluorescence, % of fluorescent control": "0.0057% [at 91.3 µM]"},
      {"compound": "CO[Si](CCCOCC1CO1)(OC)OC", "note": "(centres undefined)", "outcome": "inactive"},
      {"compound": "CCCN(CCC)CCc1cccc2c1CC(=O)N2", "fluorescence, % of fluorescent control": "0.0487%"},
      {"compound": "NC(=O)COCCN1CCN(C(c2ccccc2)c2ccc(Cl)cc2)CC1", "note": "(centres undefined)", "fluorescence, % of fluorescent control": "-0.14%"},
      {"compound": "NC(=O)Nc1ccccc1", "fluorescence, % of fluorescent control": "-0.154% [at 91.3 µM]"},
      {"compound": "COc1c(N2C[C@@H]3CCCN[C@@H]3C2)c(F)cc2c(=O)c(C(=O)O)cn(C3CC3)c12", "outcome": "inactive"},
      {"compound": "CCC(=O)OC(C)c1ccccc1", "note": "(centres undefined)", "fluorescence, % of fluorescent control": "-0.225% [at 91.3 µM]"},
      {"compound": "CCCc1cc(C(N)=S)ccn1", "fluorescence, % of fluorescent control": "-0.0461%"},
      {"compound": "CC/C=C\\CC/C=C/C(OCC)OCC", "fluorescence, % of fluorescent control": "0.0073% [at 91.3 µM]"},
      {"compound": "CCN1CCC[C@H]1CNC(=O)c1c(O)c(Cl)cc(Cl)c1OC", "fluorescence, % of fluorescent control": "-0.0419%"},
      {"compound": "OC(CCN1CCCCC1)(c1ccccc1)C1CC2C=CC1C2", "note": "(centres undefined)", "outcome": "inactive"},
      {"compound": "CCCN1CCCC[C@H]1C(=O)Nc1c(C)cccc1C", "fluorescence, % of fluorescent control": "0.0367%"},
      {"compound": "Nc1cc(=O)[nH]c(N)n1", "fluorescence, % of fluorescent control": "0.144%"},
      {"compound": "CC(C)CNCC(C)C", "fluorescence, % of fluorescent control": "0.0374% [at 91.3 µM]"},
      {"compound": "O=C1CCCCCCCCCCCN1", "outcome": "inactive"},
      {"compound": "COc1ccc2c(c1)c(CC(=O)OCC(=O)O)c(C)n2C(=O)c1ccc(Cl)cc1", "fluorescence, % of fluorescent control": "0.0859%"},
      {"compound": "COC(=O)c1c(Cl)c(Cl)c(C(=O)OC)c(Cl)c1Cl", "outcome": "inactive"},
      {"compound": "N=C(N)c1ccc(OCCCOc2ccc(C(=N)N)cc2)cc1", "fluorescence, % of fluorescent control": "-0.0351%"},
      {"compound": "CCCCCCCCCCCCCC=O", "fluorescence, % of fluorescent control": "-0.0327% [at 3.72 µM]"},
      {"compound": "N[C@H](C(=O)O)c1ccc(O)cc1", "fluorescence, % of fluorescent control": "-0.0978%"}
    ]}
  ]
}
